# Laboratory results published in PubChem BioAssay (NCI).
# This is part of a sample that, as a whole, favours compounds with a hit. Of some 83,000 tested, about 20% had one in any assay.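 Growth was measured after 48 h exposure to one concentration of compound in 96-well plates. Values under 10 count as active.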 A number with no mark means an inactive call. Active and inactive are the calls of the source.
# Tested on: TK-10 renal
# Test: NCI-60 one-dose screen, 48 h (100 = growth as untreated, 0 = no growth, -100 = all killed)
# Details: 10 µM unless noted
row,Structure (SMILES),growth
1,CCN(CC)CCOc1nc2c3ccc(Cl)cc3nn2c2ccccc12,51%
2,C=C(c1ccc(C(=O)O)cn1)c1cc2c(cc1C)C(C)(C)CCC2(C)C,131%
3,CCn1cc(C(=O)NN=C2CCCCCC2)c(=O)c2ccc(C)nc21,95.7%
4,Cc1c2cc[nH]c(=O)c2c(C)c2c1[nH]c1ccc(OC(=O)c3ccccc3)cc12,34%
5,C#Cc1cccc(Nc2nc3ccc([N+](=O)[O-])cc3nc2Nc2cccc(C#C)c2)c1,-34.4% (active)
6,COc1cccc(C(=O)OCC(O)C(=O)NC23CC4CC(CC(C4)C2)C3)c1 (stereo not given),96.4%
7,COc1ccc2cc(Cn3cc[n+](Cc4ccc5ccccc5c4)c3)ccc2c1,9.68% (active)
8,Cc1ccc(C(=O)c2ccc(CC(=O)N/N=C/c3ccc(O)cc3O)n2C)cc1,52.9%
9,O=C(Nc1ccccc1)c1sc(-c2ccccc2)cc1O,118%
10,COC(=O)c1ccc2c(c1)c1c(C)c3ccncc3c(C)c1n2C,32.7%
11,O=C(O)c1cccc(N/C=C/C(=O)c2cc3cc(Br)ccc3oc2=O)c1,119%
12,O=C(N/N=C/c1ccc([N+](=O)[O-])cc1)c1ccc2nc(-c3ccc(Cl)cc3)[nH]c2c1,89.8%
13,CCCCN1C(=O)/C(=c2\sc3n(c2=O)NC2C(N=3)N(CC)C(=O)N2CC)c2ccccc21 (stereo not given),83.8%
14,CNCc1cccc2c1OCCOCCN(C)C(=O)CN(C)S(=O)(=O)c1ccc(cc1)-c1cnc(N)c(n1)C(=O)N2,11.5%
15,COc1ccccc1-n1c(-c2cc(O)ccc2C)cn2c3c(=O)[nH]c(=O)n(C)c3nc12,99.2%
16,COc1ccc(NC(=O)c2sc3nc(C)c(C(O)c4ccccc4)cc3c2N)cc1 (stereo not given),52.6%
17,COc1cc(C2C3=C(COC3=O)N(CCO)c3cc4c(cc32)OCCO4)cc(OC)c1OC (stereo not given),60.3%
18,C/C(=C(/c1ccc(Cl)cc1)c1ccc(OCCCN(C)C)cc1)c1ccc(Cl)cc1,103%
19,O=C(CSc1nc2ccc([N+](=O)[O-])cc2[nH]1)Nc1ccc(Br)cc1,94.5%
20,C[N+](C)(C/C=C/c1ccccc1)Cc1ccccc1,96.3%

row,Structure (SMILES),growth
1,C/C(=C(\c1ccc(OCCN2CCCCCC2)cc1)c1ccc(OC(=O)Cc2ccccc2)cc1)c1ccc(Cl)cc1,68.6%
2,COc1ccc2c(c1)c(-c1nonc1-c1c[nH]c3ccc(Br)cc13)cn2C,58.2%
3,CCCCCCCCn1ccc2cc(NC(=O)Cn3cc(CN4CCN(CC)CC4)nn3)ccc21,99.2%
4,C#CC#CC#CC#CC#CC#CC#CC#CC[C@H]1OC[C@@H](COC(=O)O[C@@H](C(=O)O[C@H]2C[C@@]3(O)[C@@H](OC(=O)c4ccccc4)[C@@H]4[C@]5(OC(C)=O)CO[C@@H]5C[C@H](O)[C@@]4(C)C(=O)[C@H](OC(C)=O)C(=C2C)C3(C)C)[C@@H](NC(=O)c2ccccc2)c2ccccc2)O1,86.5%
5,Cc1cc(C)cc(Nc2ccc([N+](=O)[O-])c(NCCN3CCOCC3)n2)c1,65%
6,CCN=C1C=CC(=C(c2ccc(N(C)C)cc2)c2ccc(N(C)C)cc2)c2ccccc21,-3.47% (active)
7,CCOC(=O)Cn1c(=O)c2c3ccccc3n(C)c2n2nnc(-c3ccccc3)c12,129%
8,COc1ccc2[nH]cc(-c3nc(-c4cn(C)c5ccncc45)cs3)c2c1,78.6%
9,COc1ccc2nc(SCC(=O)Nc3ccccc3C)[nH]c2c1,105%
10,CCCCNC1=C(OCC)C(=O)c2ccccc2C1=O,145%
11,COc1ccc(C2=Nc3c/c(=C\c4c(O)[nH]c5cc(Cl)ccc45)ccc3=N2)cc1,114%
12,Nc1ccc([N+](=O)[O-])cc1N=C/C=C/c1ccccc1,79.8%
13,c1ccc(CNc2ccc3nc(CCC4CCCCC4)[nH]c3c2)cc1,84.2%
14,COc1ccc2c(c1)c(-c1cc(-c3cn(C)c4ccc(OC)cc34)on1)cn2C,126%
15,C#CC#CC#CC#CC#CC#CC#CC#CC[C@H]1OC[C@H](COC(=O)O[C@@H](C(=O)O[C@H]2C[C@@]3(O)[C@@H](OC(=O)c4ccccc4)[C@@H]4[C@]5(OC(C)=O)CO[C@@H]5C[C@H](O)[C@@]4(C)C(=O)[C@H](OC(C)=O)C(=C2C)C3(C)C)[C@@H](NC(=O)c2ccccc2)c2ccccc2)O1,102%
16,Cc1ccc(-c2nc(C(Cl)Cl)nc3cc(C)nn23)cc1,29%
17,O=C(Nc1nc(C(=O)N2CCN(C(c3ccccc3)c3ccccc3)CC2)cs1)c1ccc(NC2CCCCC2)c([N+](=O)[O-])c1,100%
18,COc1cc(-c2nc3ccc(C)cc3[nH]2)ccc1OCC(=O)N=Nc1c(O)[nH]c2ccc(Cl)cc12,23.4%
19,C=C1C(=O)O[C@H]2[C@H]1CC/C(COC(=O)NCCCCCCCCNC(=O)OC/C1=C/CC[C@@]3(C)O[C@H]3[C@H]3OC(=O)C(=C)[C@@H]3CC1)=C\CC[C@@]1(C)O[C@@H]21,-97.9% (active)
20,Nc1c(C(=O)Nc2ccncc2)sc2nc3c(cc12)CCCCC3,85.9%
